Records with an inconclusive call do not appear. Entries that show only a call come without a potency. The source made the active and inactive calls. Calls follow the shape of the dose curve; as a rule, active = well fitted curve in the direction sought with a large enough effect; inconclusive = small, poorly fitted or top-dose-only effect, or another doubt; inactive = no such curve, though single readings can be large; an effect the other way counts as inactive or inconclusive.
Biological target: Rap guanine nucleotide exchange factor 3 (Homo sapiens) (UniProt O95398)
Experiment: Confirmatory qHTS for antagonist of cAMP-regulated guanine nucleotide exchange factor 3 (EPAC1) (AID 1645880); also: nearly all actives have a fitted effect of over 55% in size
Details: EPAC1 Rap1B-BODIPY-GDP exchange, fluorescence; series mostly up to 115 µM
How it was run: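 Released BODIPY-GDP fluoresces less than Rap1-bound BODIPY-GDP; the signal is followed at 480/540 nm at 5-min intervals over 30 min, after 5 min at room temperature. Reactions contain 100 nM EPAC1, 250 nM RAP1B-BODIPY-GDP and 50 uM GDP; results are normalized to ATA and DMSO.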
Potency is read from the fitted curve at half-maximal effect.

Rap guanine nucleotide exchange factor 3 (Homo sapiens), sequence (O95398 whole entry, looked up): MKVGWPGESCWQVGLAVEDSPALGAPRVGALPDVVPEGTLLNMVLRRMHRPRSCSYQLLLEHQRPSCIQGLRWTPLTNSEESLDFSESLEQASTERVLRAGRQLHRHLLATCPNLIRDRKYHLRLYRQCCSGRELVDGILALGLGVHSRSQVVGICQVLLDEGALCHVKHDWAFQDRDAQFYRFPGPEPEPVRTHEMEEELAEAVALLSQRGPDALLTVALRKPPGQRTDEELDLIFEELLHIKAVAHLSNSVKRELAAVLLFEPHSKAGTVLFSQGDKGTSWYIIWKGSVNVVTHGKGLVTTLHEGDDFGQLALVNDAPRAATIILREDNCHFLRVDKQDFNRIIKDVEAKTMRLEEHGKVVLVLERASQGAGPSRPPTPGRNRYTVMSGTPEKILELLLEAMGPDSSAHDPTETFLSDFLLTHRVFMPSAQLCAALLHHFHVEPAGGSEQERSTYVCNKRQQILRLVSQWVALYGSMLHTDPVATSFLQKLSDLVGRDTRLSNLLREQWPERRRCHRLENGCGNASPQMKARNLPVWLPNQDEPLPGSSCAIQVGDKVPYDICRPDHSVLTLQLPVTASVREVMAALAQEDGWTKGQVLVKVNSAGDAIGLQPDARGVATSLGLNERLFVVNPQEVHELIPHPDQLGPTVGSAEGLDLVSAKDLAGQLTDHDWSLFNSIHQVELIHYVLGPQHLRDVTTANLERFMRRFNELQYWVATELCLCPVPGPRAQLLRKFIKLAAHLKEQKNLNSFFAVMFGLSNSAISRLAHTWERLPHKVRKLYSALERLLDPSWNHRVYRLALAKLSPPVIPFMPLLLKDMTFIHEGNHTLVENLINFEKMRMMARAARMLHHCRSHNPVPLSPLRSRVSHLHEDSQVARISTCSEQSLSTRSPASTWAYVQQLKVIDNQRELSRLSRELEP

Question: Which Potency does the source give for c1ccc(CCNc2nc(-c3ccccc3)cs2)cc1 here?
Answer: inactive

Question: Which Potency does the source give for N#C/C(=C\c1ccc(O)c(O)c1)C(=O)c1ccc(O)c(O)c1 here?
Answer: 0.794 µM (active)

Question: CC(=O)[C@]1(O)Cc2c(O)c3c(c(O)c2[C@@H](O[C@H]2C[C@H](N)[C@H](O)[C@H](C)O2)C1)C(=O)c1c(O)cccc1C3=O was tested. Which Potency did it give?
Answer: inactive

Question: With O=C(O)c1cc([N+](=O)[O-])ccc1NCCCc1ccccc1 as the molecule, how does the Potency read?
Answer: inactive

Biological target: Rap guanine nucleotide exchange factor 3 (Homo sapiens) (UniProt O95398)
Experiment: Confirmatory qHTS for agonist of cAMP-regulated guanine nucleotide exchange factor 3 (EPAC1) (AID 1645881); also: nearly all actives have a fitted effect of over 75% in size
Details: EPAC1 Rap1B BODIPY-GDP exchange fluorescence; series mostly up to 154 µM

Question: Cc1ccc(O)c(N=Nc2ccccc2)n1 was tested. Which Potency did it give?
Answer: inactive

Question: c1ccc(CCNc2nc(-c3ccccc3)cs2)cc1 was tested. Which Potency did it give?
Answer: inactive

Question: With N#C/C(=C\c1ccc(O)c(O)c1)C(=O)c1ccc(O)c(O)c1 as the molecule, how does the Potency read?
Answer: inactive

Question: How did the Potency turn out when O=C1O/C(=C/Br)CCC1c1cccc2ccccc12 (centres undefined) was run?
Answer: inactive

Question: CC(=O)[C@]1(O)Cc2c(O)c3c(c(O)c2[C@@H](O[C@H]2C[C@H](N)[C@H](O)[C@H](C)O2)C1)C(=O)c1c(O)cccc1C3=O was tested. Which Potency did it give?
Answer: 70.6 µM (active)

Question: With CCOC(=O)C1=C(C)NC(C)=C(C(=O)OCC)C1c1c(F)c(F)c(F)c(F)c1F as the molecule, how does the Potency read?
Answer: inactive

Question: C#CCN1C(C)=C(C(=O)OC)C(c2cccc([N+](=O)[O-])c2)C(C(=O)OCC)=C1C (centres undefined) was tested. Which Potency did it give?
Answer: inactive

Question: For O=C(O)c1cc([N+](=O)[O-])ccc1NCCCc1ccccc1, which Potency is on record?
Answer: inactive

Question: With O=C1C(SCCO)=C(SCCO)C(=O)c2ccccc21 as the molecule, how does the Potency read?
Answer: inactive

Question: Oc1cc2c(cc1O)CN(C(=S)NCCc1ccc(Cl)cc1)CCC2 was tested. Which Potency did it give?
Answer: inactive

— PubChem BioAssay (NCATS)
